Source: PubChem
USP8 block: inhibitors of human USP8 deubiquitinase | inhibition, % at 20 µM | P40818 | purified USP8, Ub-rhodamine cleavage fluorescence, 30 min | 47,000 compounds, 4.2% hits
Target sequence (P40818 whole entry, looked up): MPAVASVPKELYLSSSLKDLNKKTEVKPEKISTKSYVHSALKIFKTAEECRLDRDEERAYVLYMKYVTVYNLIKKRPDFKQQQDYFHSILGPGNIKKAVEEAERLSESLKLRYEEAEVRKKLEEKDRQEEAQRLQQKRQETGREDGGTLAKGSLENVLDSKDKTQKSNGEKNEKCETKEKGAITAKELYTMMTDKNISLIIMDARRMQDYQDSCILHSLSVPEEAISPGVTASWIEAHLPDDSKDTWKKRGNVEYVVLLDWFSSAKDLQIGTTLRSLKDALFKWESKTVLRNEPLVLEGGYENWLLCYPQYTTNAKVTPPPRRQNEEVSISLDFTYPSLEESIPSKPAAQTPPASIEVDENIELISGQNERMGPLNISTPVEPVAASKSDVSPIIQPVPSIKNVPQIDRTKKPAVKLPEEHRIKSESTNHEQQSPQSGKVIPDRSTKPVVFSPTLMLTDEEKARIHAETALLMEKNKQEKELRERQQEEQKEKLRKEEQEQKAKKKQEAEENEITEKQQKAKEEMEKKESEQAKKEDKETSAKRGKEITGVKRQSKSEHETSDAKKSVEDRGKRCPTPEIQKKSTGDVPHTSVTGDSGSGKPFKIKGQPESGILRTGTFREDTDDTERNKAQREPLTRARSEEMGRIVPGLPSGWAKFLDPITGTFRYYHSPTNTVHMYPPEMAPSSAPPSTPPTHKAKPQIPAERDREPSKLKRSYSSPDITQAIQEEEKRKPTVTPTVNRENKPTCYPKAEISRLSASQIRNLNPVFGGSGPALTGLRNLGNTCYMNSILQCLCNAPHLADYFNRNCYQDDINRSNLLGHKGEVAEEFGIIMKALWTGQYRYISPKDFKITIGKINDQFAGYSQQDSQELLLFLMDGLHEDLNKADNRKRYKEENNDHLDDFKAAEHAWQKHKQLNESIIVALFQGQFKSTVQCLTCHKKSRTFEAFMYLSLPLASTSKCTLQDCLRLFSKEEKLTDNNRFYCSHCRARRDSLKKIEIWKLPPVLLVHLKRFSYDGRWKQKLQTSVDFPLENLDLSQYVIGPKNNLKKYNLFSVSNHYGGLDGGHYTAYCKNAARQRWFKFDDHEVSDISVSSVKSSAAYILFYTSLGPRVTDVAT
USP10 inh: inhibitors of human USP10 deubiquitinase; 47,000 compounds, 1.1% hits; purified USP10, Ub-rhodamine fluorescence, 60 min; inhibition, % at 20 µM; Q14694
UCHL1 block: human UCHL1 deubiquitinase inhibition | P09936 | 47,000 compounds, 0.2% hits | inhibition, % at 20 µM | purified UCHL1, Ub-rhodamine cleavage fluorescence | AID 1645859
USP7 inh: human USP7 deubiquitinase inhibition; Q93009; purified USP7, Ub-rhodamine cleavage fluorescence; inhibition, % at 20 µM; 47,000 compounds, 0.3% hits; AID 1645854
Each line names hits and unclear results; the compound was inactive in the other large screens. An excerpt weighted towards active compounds, which were near 4.6% of everything screened. Rule as the data show it: active = inhibition above about 30%; inactive = the rest.

O=C(Cn1cnc2cc3c(cc21)OCCCO3)N1CCCc2ccccc21	USP8 block 36.9
NS(=O)(=O)c1ccc(CCNC(=O)Cc2cc(-c3ccc(F)cc3F)on2)cc1	USP8 block 40.4
CCOc1ccc(-c2nc3c(cnn3-c3ccccc3)c(=O)[nH]2)cc1	none
CCc1cc(C(=O)Nc2ccc(C3CCc4nncn4C3)cc2)on1 (stereo not given)	none
O=C(Nc1cccnc1)c1cn(Cc2ccc(F)cc2)cc2c(=O)n(-c3ccccc3)nc1-2	none
COc1ccccc1NS(=O)(=O)c1cc(NC(=O)CC(=O)c2ccc([N+](=O)[O-])cc2)ccc1C	USP8 block 68, USP10 inh 33
CN1CC(c2nc3ccccc3n2Cc2ccc(Cl)cc2Cl)CC1=O (stereo not given)	none
O=S(=O)(Nc1nc(-c2ccco2)c(-c2ccco2)s1)c1ccc(F)cc1F	USP8 block 37.4
O=C(Nc1ccccc1C(=O)N1CCCC1)c1ccc(CN2CCc3ccccc3C2)cc1	USP8 block 40.4
O=C(CN1CCCCC1)Nc1nc(-c2ccc3c(c2)CCN3C(=O)c2ccccc2F)cs1	none
CC1=C\[C@@H](O)CC(=O)Cc2nc(co2)C(=O)N2CCC=C2C(=O)O[C@H](C(C)C)[C@H](C)/C=C/C(=O)NC/C=C\1	none
Cc1ccc2cc3c(nc2c1)OC(=O)N(Cc1ccc(C)o1)C3	USP8 block 50.1
O=C(CCCC(=O)c1ccccc1)Nc1ccc(F)cc1Cl	USP8 block 35.1
COc1ccc(C2CC(=O)c3cnc4c(c3C2)c(=O)n(C)c(=O)n4C)cc1 (stereo not given)	none
Cc1ccc(S(=O)(=O)c2cnc3ccc(F)cc3c2N2CCCCCC2)cc1	USP8 block 33
CNc1nc(C2CCCCN2C(=O)Cc2ccc(F)cc2)nc2c1CCNC2 (stereo not given)	none
Cn1cc(-c2nccnc2CC2CCN(C(=O)OC(C)(C)C)C2)cn1 (stereo not given)	none
NC(c1c(O)ccc2ccccc12)P(=O)(O)O (stereo not given)	USP8 block 37.5
O=C(CCc1c[nH]c2ccccc12)OCC(=O)c1cc2c3c(c1)CC(=O)N3CCC2	USP8 block 32.2 (no result: USP7 inh)
Cc1nn2c(CNS(=O)(=O)Cc3cccc(F)c3)c(C)nc2s1	none
O=C(Nc1cccnc1)c1[nH]nc2c1COc1ccccc1-2	none
COCCn1c(=O)[nH]c(=O)c2c3c(cnc21)C(=O)CC(c1ccc(F)cc1)C3 (stereo not given)	USP8 block 67.5
Cc1ccccc1CNC(=O)c1cc2occc2c(Nc2ccc(F)cc2)n1	USP8 block 55.4
Cc1cc(F)ccc1NC(=O)c1cccnc1N1CCNC(c2ccccc2)C1 (stereo not given)	none
O=C(CCc1nc(-c2cnccn2)no1)N1CCc2ccccc2C1	USP8 block 57
CCCCCCCCCCCCCCCc1cc(O)cc(O)c1C(=O)O	USP10 inh 63
CC(NC(=O)c1ccccc1)c1nc2ccccc2n1CC(=O)Nc1ccc(C#N)cc1 (stereo not given)	USP8 block 78.0, USP10 inh 41.4
Cc1cc(C)c2sc(NC(=O)c3ccc4c(c3)OCO4)nc2n1	none
Cc1cn2nnc(C(=O)Nc3ccc(OC(F)(F)F)cc3)c2c(=O)[nH]1	USP8 block 54.1
COC(=O)c1ccc(NC(=O)/C=C/c2ccc(F)cc2)cc1	USP8 block 96.0, USP10 inh 44.0 (no result: USP7 inh)
